# From PubChem BioAssay (NCATS)
# Results filed as inconclusive are left out. A call without a number means that no potency is given here. Values without a mark were called inactive. The source made the active and inactive calls. Calls come from the whole dose curve; as a rule, active = well fitted curve in the direction sought with a large enough effect; inconclusive = small, poorly fitted or top-dose-only effect, or another doubt; inactive = no such curve, though single readings can be large; an effect the other way counts as inactive or inconclusive.
# Columns and labels:
# [1] = P-glycoprotein substrates identified in KB-3-1 adenocarcinoma cell line, qHTS therapeutic library screen (AID 1346986); note: nearly all actives have a fitted effect of over 60% in size
# Procedure, shortened: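 Using luminescence to quantify ATP, parental and P-gp-overexpressing KB cells were compared after 72 h compound titration. KB-8-5-11 was also run with the P-gp inhibitor tariquidar.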
# [2] = P-glycoprotein substrates identified in KB-8-5-11 adenocarcinoma cell line, qHTS therapeutic library screen (AID 1346987); note: nearly all actives have a fitted effect of over 65% in size; for activity change, negative = cytotoxicity: series mostly up to about 44 µM
# Procedure, shortened: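 In this qHTS, P-gp-rich KB-8-5-11 cells received library compounds across a concentration range. Viability was quantified by luminescence after 72 h at 37 degree C.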
structure (smiles),measurement,setting,value
O=C(/C=C/c1ccc(O)cc1)OC[C@@]1(O)C=C[C@@H]2C(C(=O)O)=CO[C@@H](O[C@@H]3O[C@H](CO)[C@@H](O)[C@H](O)[C@H]3O)[C@@H]21,Potency,[1],inactive
same,Potency,[2],inactive
C[C@@H]1C[C@@H](O)[C@@]23CO[C@]2(CO)C[C@@H](O)CC3[C@@]12CC(c1ccoc1)OC2=O (some centres undefined),Potency,[1],inactive
same,Potency,[2],inactive
CCNC(=O)OC1CCN(c2nncc3cc(OC)c(OC)cc23)CC1,Potency,[1],inactive
same,Potency,[2],inactive
CCC12CCCN3CCc4c(n(c5ccccc45)C(O)C1)C32 (centres undefined),Potency,[1],inactive
same,Potency,[2],inactive
CC1=CC(=O)[C@]2(O[C@@H]3O[C@@H](C)[C@H](O)[C@@H](O)[C@H]3O)C=CO[C@@H](O[C@@H]3O[C@H](CO)[C@@H](O)[C@H](O)[C@H]3O)[C@H]12,Potency,[1],inactive
same,Potency,[2],inactive
COC(=O)C1=COC(O[C@@H]2O[C@H](CO)[C@@H](O)[C@H](O)[C@H]2O)/C(=C\COC(=O)/C=C/c2ccccc2)C1CC(=O)OCCc1ccc(O)cc1 (some centres undefined),Potency,[1],inactive
same,Potency,[2],inactive
O=C(O)CC(CCc1ccccc1)OC1OC(CO)C(O)C(O)C1O (centres undefined),Potency,[1],inactive
same,Potency,[2],inactive
C#CCCCn1cc(-c2cccc3c2N[C@@H](C)CC(=O)N3)cn1,Potency,[1],inactive
same,Potency,[2],inactive
COc1cc(/C=C/C(=O)O[C@H]2C[C@@H]3C(C(=O)O)=CO[C@@H](O[C@@H]4O[C@H](CO)[C@@H](O)[C@H](O)[C@H]4O)[C@@H]3[C@H]2C)ccc1O,Potency,[1],inactive
same,Potency,[2],inactive
C[C@@H]1O[C@@H](O[C@H]2[C@H](OC(=O)[C@]34CCC(C)(C)C[C@H]3C3=CCC5[C@@]6(C)C[C@@H](O)[C@@H](O[C@@H]7O[C@H](CO)[C@@H](O)[C@H](O)[C@H]7O)[C@@](C)(CO)C6[C@H](O)C[C@@]5(C)[C@]3(C)CC4)OC[C@H](O)[C@@H]2O)[C@H](O)[C@H](O[C@@H]2OC[C@](O)(CO)[C@H]2O)[C@H]1O[C@@H]1OC[C@@H](O)[C@H](O[C@H]2O[C@H](C)[C@@H](O)[C@H](O)[C@@H]2O)[C@H]1O (some centres undefined),outcome,[1],inactive [at 9.29 µM]
same,"activity change, negative = cytotoxicity",[2],2.77% [at 9.29 µM]
CC(C)=CCC[C@](C)(O[C@@H]1O[C@H](CO[C@@H]2O[C@@H](CO)[C@H](O)[C@H]2O)[C@@H](O)[C@H](O)[C@H]1O)[C@H]1CC[C@]2(C)[C@@H]1[C@H](O)C[C@@H]1[C@@]3(C)CC[C@H](O[C@@H]4O[C@H](CO)[C@@H](O)[C@H](O)[C@H]4O[C@@H]4O[C@H](CO)[C@@H](O)[C@H](O)[C@H]4O)C(C)(C)[C@@H]3CC[C@]12C,Potency,[1],inactive
same,Potency,[2],inactive
COC(=O)c1c(CC=C(C)C)c(OC2OC(CO)C(O)C(O)C2O)c2ccccc2c1OC1OC(CO)C(O)C(O)C1O (centres undefined),Potency,[1],inactive
same,Potency,[2],inactive
COc1c2c(c(C)c3c1C(=O)OC3)OC1(C)CC(O)C34OC(OC)(CCC3(C)C1C2)OC4(C)CO (centres undefined),Potency,[1],inactive
same,Potency,[2],inactive
C[C@H](O)C(O)(C(=O)OCc1ccccc1NC(=O)CCC(N)C(=O)O)[C@H](C)O (some centres undefined),Potency,[1],inactive
same,Potency,[2],inactive
Cc1cccc(-c2nn3c(c2-c2ccnc4ccc(C(N)=O)cc24)CCC3)n1,Potency,[1],inactive
same,Potency,[2],inactive
O=S(=O)(O)c1ccc(Nc2ncnc3c2ncn3[C@@H]2O[C@H](CO)[C@@H](O)[C@H]2O)cc1,Potency,[1],inactive
same,Potency,[2],inactive
O=C(NCCN1CCCC1)c1cc(-c2ccc(CN3CCOCC3)cc2)nc2ccc(F)cc12,Potency,[1],inactive
same,Potency,[2],inactive
CC1CCCCCCCc2cc(O)cc(O)c2C(=O)O1 (centres undefined),Potency,[1],inactive
same,Potency,[2],inactive
COc1ccc(/C=C/C(N)=O)cc1OC,Potency,[1],inactive
same,Potency,[2],inactive
CC(=O)/C=C/C1C(C)CC(O[C@@H]2O[C@H](CO)[C@@H](O)[C@H](O)[C@H]2O)CC1(C)C (some centres undefined),Potency,[1],inactive
same,Potency,[2],inactive
O=C1C(Cl)=C(N2CCOCC2)C(=O)N1c1ccc(Cl)c(Cl)c1,Potency,[1],inactive
same,Potency,[2],inactive
COC(=O)[C@H](Cc1cccc(C(=N)N)c1)[C@@H](C)NC(=O)c1ccc(-c2cc[n+]([O-])cc2)cc1,Potency,[1],inactive
same,Potency,[2],inactive
CCC(C)C(C(=O)O)N1Cc2c(OCC=C(C)C)c(C)c(OC)c(C(=O)O)c2C1=O (centres undefined),Potency,[1],inactive
same,Potency,[2],inactive
COC(=O)[C@H](Cc1ccc([N+](=O)[O-])cc1)NC(=O)c1cccc2ccccc12,Potency,[1],inactive
same,Potency,[2],inactive
Cc1c(-c2ccc3c(c2)OCO3)oc2ccc(C(O)C(C)O)cc12 (centres undefined),Potency,[1],inactive
same,Potency,[2],inactive
CC(=O)OCC1=C[C@@H]2OC(=O)C3=CO[C@@H](O[C@@H]4O[C@H](CO)[C@@H](O)[C@H](O)[C@H]4O)[C@H]1[C@@H]32,Potency,[1],inactive
same,Potency,[2],inactive
CO[C@H]1c2cc(C(C)C)c(O)c(O)c2[C@@]23CCCC(C)(C)C2[C@@H]1OC3=O (some centres undefined),Potency,[1],inactive
same,Potency,[2],inactive
C/C=C1/[C@H](O[C@@H]2O[C@H](CO)[C@@H](O)[C@H](O)[C@H]2O)OC=C2C(=O)O[C@@H]3C[C@@H](C(C)CO)[C@H](COC(=O)C[C@H]21)[C@H]3C (some centres undefined),Potency,[1],inactive
same,Potency,[2],inactive
C[C@@H]1[C@H](O)[C@@H]2OC(=O)C3=C2[C@H](CCC3)[C@@]12C[C@@H](c1ccoc1)OC2=O,Potency,[1],inactive
same,Potency,[2],inactive
C=C(C)C(O)COc1ccc(CC(=O)O)cc1 (centres undefined),Potency,[1],inactive
same,Potency,[2],inactive
CC(C)=C1CC2C(CCC2(C)O)C(C)(O)CC1=O (centres undefined),Potency,[1],inactive
same,Potency,[2],inactive
Cc1ccc(-n2nc(C(C)(C)C)cc2NC(=O)Nc2cc(COc3cccnc3)[nH]n2)cc1,Potency,[1],inactive
same,Potency,[2],inactive
C[C@]12CC/C(=N\OCC(=O)O)C=C1CC[C@@H]1[C@@H]2[C@@H](O)C[C@@]2(C)[C@H]1CC[C@]2(O)C(=O)CO,Potency,[1],inactive
same,Potency,[2],inactive
C/C=C1/[C@H](O[C@@H]2O[C@H](CO)[C@@H](O)[C@H](O)[C@H]2O)OC=C(C(=O)OC)[C@H]1CC(=O)OCCc1ccc(OC(=O)C[C@@H]2C(C(=O)OC)=CO[C@@H](O[C@@H]3O[C@H](CO)[C@@H](O)[C@H](O)[C@H]3O)/C2=C/C)cc1,outcome,[1],inactive [at 9.29 µM]
same,"activity change, negative = cytotoxicity",[2],6.56% [at 9.29 µM]
CCc1nn(CCO)c(CC)c1Oc1cc(C#N)cc(C#N)c1,Potency,[1],inactive
same,Potency,[2],inactive
CC(=O)OC1CC2(C)C(CCC(C)C23Cc2c(O)cc4c(c2O3)CNC4=O)C(C)(C)C1O (centres undefined),Potency,[1],inactive
same,Potency,[2],inactive
COc1c(-c2ccc(O)cc2)cc(OC)c2c1oc1cc(O)c(OC3OC(CO)C(O)C3O)cc12 (centres undefined),Potency,[1],inactive
same,Potency,[2],inactive
COC(=O)C1=COC(OC2OC(CO)C(O)C(O)C2O)C2C(COC(=O)/C=C/c3ccc(O)cc3)C(O)C(O)C12 (centres undefined),Potency,[1],inactive
same,Potency,[2],inactive
C[C@@H]1O[C@@H](O[C@H]2[C@H](O[C@H]3[C@H](O[C@H]4CC[C@@]5(C)C(CC[C@]6(C)C5CC=C5[C@@H]7CC(C)(C)C[C@@H](O)[C@]7(C)CC[C@]56C)[C@@]4(C)CO)O[C@H](C(=O)O)[C@@H](O)[C@@H]3O)O[C@H](CO)[C@H](O)[C@@H]2O)[C@H](O)[C@H](O)[C@H]1O (some centres undefined),outcome,[1],inactive [at 9.29 µM]
same,outcome,[2],inactive [at 9.29 µM]
CC1CCC2(C(=O)O)CCC3(C)C(=CCC4C5(C)C[C@@H](O)[C@@H](O)C(C)(CO)C5CCC43C)C2C1(C)O (some centres undefined),Potency,[1],inactive
same,Potency,[2],inactive
COc1cc(/C=C/C(=O)OC[C@H]2O[C@@H](OC3CC(C)=C(C(=O)O)C(C)(C)C3)[C@H](O)[C@@H](O)[C@@H]2O)cc(OC)c1O (some centres undefined),Potency,[1],inactive
same,Potency,[2],inactive
Cn1cc(Nc2cnccc2C(=O)O)c2cccnc21,Potency,[1],inactive
same,Potency,[2],inactive
COc1cc(CC2COC(c3ccc(OC4OC(CO)C(O)C(O)C4O)c(OC)c3)C2CO)ccc1O (centres undefined),Potency,[1],inactive
same,Potency,[2],inactive
Nc1nc2c(nc(Sc3ccc(Cl)cc3)n2[C@@H]2O[C@@H]3COP(=O)(O)O[C@H]3[C@H]2O)c(=O)[nH]1,Potency,[1],inactive
same,Potency,[2],inactive
OC[C@H]1O[C@@H](OC[C@H]2O[C@@H](OCc3ccccc3)[C@H](O)[C@@H](O)[C@@H]2O)[C@H](O)[C@@H](O)[C@@H]1O,Potency,[1],inactive
same,Potency,[2],inactive
CCC(C)/C=C(C)/C=C/C1=CC2=C(Cl)C(=O)C(C)(OC(C)=O)C(=O)C2=CN1CCCCC(N)C(=O)O (centres undefined),Potency,[1],inactive
same,Potency,[2],inactive
C[C@@]1(O)[C@H](O)[C@@H](CO)O[C@H]1n1cnc2c(=O)[nH]c(N)nc21,Potency,[1],inactive
same,Potency,[2],inactive
CC1(C)CC[C@]2(C(=O)O[C@@H]3O[C@H](CO)[C@@H](O)[C@H](O)[C@H]3O)CC[C@]3(C)C(=CCC4[C@@]5(C)CC[C@H](O[C@@H]6O[C@H](C(=O)O)[C@@H](O)[C@H](O)[C@H]6OC6OC(CO)C(O)C(O)C6O)C(C)(C)C5CC[C@]43C)[C@@H]2C1 (some centres undefined),outcome,[1],inactive [at 9.29 µM]
same,outcome,[2],inactive [at 9.29 µM]
CC1(C)CC[C@]2(C(=O)O[C@@H]3O[C@H](CO[C@@H]4O[C@H](CO[C@@H]5O[C@H](CO)[C@H](O)[C@H](O)[C@H]5O)[C@@H](O)[C@H](O)[C@H]4O)[C@@H](O)[C@H](O[C@@H]4O[C@H](CO)[C@@H](O)[C@H](O)[C@H]4O)[C@H]3O)[C@H](O)C[C@]3(C)C(=CCC4[C@@]5(C)CC[C@H](O[C@@H]6OC[C@@H](O)[C@H](O)[C@H]6O)[C@@](C)(C(=O)O)C5CC[C@]43C)[C@@H]2C1 (some centres undefined),outcome,[1],inactive [at 9.29 µM]
same,outcome,[2],inactive [at 9.29 µM]
CC1(CO)CC(O)C2(C)CCC3(C)C(=CCC4C5(C=O)CCC(OC6OC(C(=O)O)C(O)C(O)C6OC6OC(C(=O)O)C(O)C(O)C6O)C(C)(C)C5CCC43C)C2C1 (centres undefined),outcome,[1],inactive [at 9.29 µM]
same,outcome,[2],inactive [at 9.29 µM]
CC1(C)OC(=O)C=C[C@@]2(C)C1CC(=O)[C@]1(C)C2CC[C@@]2(C)[C@H](c3ccoc3)OC(=O)[C@H]3O[C@]321 (some centres undefined),Potency,[1],inactive
same,Potency,[2],inactive
CC1(C(=O)O)CC[C@]2(C(=O)OC3OC(CO)C(O)C(O)C3O)CC[C@]3(C)C(=CCC4[C@@]5(C)CC[C@H](OC6OCC(O)C(O)C6OC6OC(CO)C(O)C(O)C6O)C(C)(C)C5CC[C@]43C)C2C1 (some centres undefined),outcome,[1],inactive [at 9.29 µM]
same,outcome,[2],inactive [at 9.29 µM]
